Measured values: PubChem BioAssay (Tox21)
Where “and” joins values, the source holds several entries; their conditions need not be identical. Equal values may be shown once. Inconclusive results are not listed. Where a structure was tested more than once in an assay, its records may differ in their call. Calls of active or inactive are those of the source. Unless noted, the call rests on the fitted dose curve; in most records, active means well fitted curve in the direction sought with a large enough effect in the repeat runs; inconclusive means weak or mixed curves; inactive means no such curve, though single readings can be large; an effect the other way counts as inactive or inconclusive.

Tests used:
[1] = qHTS assay to identify small molecule agonists of the TGF-beta/Smad signaling pathway - cell viability counter screen (AID 1346829); further: top concentration of the series differs between compounds; on the % scale 0 is the no-effect control and ±100 the full control effect; nearly all actives have a fitted effect of over 45% in size
Summary of the method: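 Here the cytotoxicity of library compounds is measured in SBE-bla HEK 293T cells treated for 5 hr, using CellTiter-Glo added to wells already read for the beta-lactamase reporter.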

[2] = qHTS assay to identify small molecule agonists of the TGF-beta/Smad signaling pathway (AID 1346859; active means well fitted activation curve with a large enough effect in the signal ratio in the repeat runs, not every such curve was filed as active; the % refers to the signal ratio; further: series mostly up to about 77 µM; on the % scale 0 is the no-effect control and ±100 the full control effect)
Summary of the method: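 After overnight seeding, SBE-bla HEK 293T cells are dosed with compounds in DMSO and kept 5 hr at 37 C, 5% CO2. LiveBLAzer-type FRET substrate is then applied for 2 hr at room temperature.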

[3] = molecular target: Thyrotropin-releasing hormone receptor (Homo sapiens) (UniProt P34981); experiment: qHTS assay to identify small molecule antagonists of the thyrotropin-releasing hormone receptor (TRHR) signaling pathway (AID 1346877; active means well fitted inhibition curve with a large enough effect in the repeat runs, not every such curve was filed as active; further: series mostly up to about 51 µM; on the % scale 0 is the no-effect control and ±100 the full control effect)
Summary of the method: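 HEK293/TRHR cells, 18 h, 37 °C; Ca2+ dye 2 h; cpd 5 min RT; TRH 1 nM final; fluorescence read 3 min, 1 s intervals; 15 concs, triplicate.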

[4] = molecular target: Thyrotropin-releasing hormone receptor (Homo sapiens) (UniProt P34981); experiment: qHTS assay to identify small molecule agonists of the thyrotropin-releasing hormone receptor (TRHR) signaling pathway (AID 1346891; calls by dose curve;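 further: HEK293 cells expressing TRHR with calcium dye readout; series mostly up to about 58 µM; on the % scale 0 is the no-effect control and ±100 the full control effect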)
Summary of the method: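 Compounds were tested as agonists at 15 concentrations, in triplicate, on TRHR-Hek293 cells; calcium-sensitive dye fluorescence was recorded for 3 min following addition.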

[5] = Human pregnane X receptor (PXR) small molecule agonists, qHTS cell viability counter screen (AID 1346977); further: nearly all actives have a fitted effect of over 50% in size; further: potency means the concentration at half of the fitted maximal effect; on activity change, negative = cytotoxicity: on the % scale 0 is the no-effect control and ±100 the full control effect
Summary of the method: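 Viability counter screen: CellTiter-Fluor signal in PXR-Luc HepG2 cells, 24hr compound exposure, 37C, 5% CO2.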

[6] = Caspase-3/7 induction in HepG2 cells by small molecules, qHTS assay (AID 1346978); further: nearly all actives have a fitted effect of over 15% in size; further: potency means the concentration at half of the fitted maximal effect
Summary of the method: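 Wild-type HepG2 cells, 2,000/well, settled 5 hr at 37 C and 5% CO2, then compound-treated for 17 hr; caspase-3/7 activity read by luminescent Caspase-Glo 3/7 after 30 min at room temperature.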

[7] = Caspase-3/7 induction in CHO-K1 cells by small molecules, qHTS assay (AID 1346980); further: on the % scale 0 is the no-effect control and ±100 the full control effect; nearly all actives have a fitted effect of over 15% in size
Summary of the method: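 Wild-type CHO-K1 cells exposed to compounds for 17hr at 37 C, 5% CO2. Caspase-3/7 activity then measured by Caspase-Glo 3/7 luminescence after 30min at room temperature.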

[8] = Caspase-3/7 induction in HepG2 cells by small molecules, qHTS cell viability counter screen (AID 1346981); further: nearly all actives have a fitted effect of over 30% in size; further: potency means the concentration at half of the fitted maximal effect
Summary of the method: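 Fluorescence read-out of live-cell protease activity (CellTiter-Fluor) after 1 hr with reagent. This was measured in the same wells as the caspase-3/7 luminescence, on HepG2 cells exposed to DMSO-dissolved compounds for 16 hr at 37 C.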

[9] = molecular target: Nuclear receptor subfamily 1 group I member 2 (Homo sapiens) (UniProt O75469); experiment: CYP3A4 induction through human pregnane X receptor (PXR) by small molecules, qHTS assay (AID 1346984); further: on the % scale 0 is the no-effect control and ±100 the full control effect; nearly all actives have a fitted effect of over 40% in size
Summary of the method: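 HepG2-derived DPX-2 line carrying PXR plus a CYP3A4-promoter luciferase reporter; cells plated 5 hr, compound-exposed 24 hr at 37C. CYP3A4 activity probed with 3uM (final) Luciferin-IPA for 3hr, then luciferase read after One-Glo.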

[10] = molecular target: Nuclear receptor subfamily 1 group I member 2 (Homo sapiens) (UniProt O75469); experiment: Human pregnane X receptor (PXR) activation by small molecules, qHTS assay (AID 1346985); further: on the % scale 0 is the no-effect control and ±100 the full control effect; nearly all actives have a fitted effect of over 40% in size
Summary of the method: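 DPX-2 cells (HepG2 co-transfected with a PXR response element and a CYP3A4-promoter luciferase construct) were seeded at 2,000 per well, rested 5 hr at 37C, then exposed to DMSO-dissolved compounds for 24 hr. Activation was read as luciferase luminescence.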

[11] = molecular target: Cytochrome P450 2D6 (Homo sapiens) (UniProt P10635); experiment: Cytochrome P450 Family 2 Subfamily D Member 6 (CYP2D6) small molecule antagonists: luciferase reporter qHTS assay (AID 1671196); further: nearly all actives have a fitted effect of over 50% in size; further: potency means the concentration at half of the fitted maximal effect
Summary of the method: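 Luminogenic proluciferin substrate, CYP2D6 enzyme; 10 min RT preincubation with compound, NADPH regeneration system added, 1 h RT. Stop/detection reagent, 20 min RT, luminescence read (RLU). Signal proportional to CYP activity.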

[12] = molecular target: Cytochrome P450 2C9 (Homo sapiens) (UniProt P11712); experiment: Cytochrome P450 Family 2 Subfamily C Member 9 (CYP2C9) small molecule antagonists: luciferase reporter qHTS assay (AID 1671198); further: nearly all actives have a fitted effect of over 50% in size; further: potency means the concentration at half of the fitted maximal effect
Summary of the method: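 P450-Glo proluciferin substrate with CYP2C9 enzyme; 10 min RT preincubation, then NADPH regeneration 1 h at 37C; luciferin detection reagent 20 min RT, luminescence in relative luminescence units.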

[13] = molecular target: Nuclear receptor subfamily 1 group I member 2 (Homo sapiens) (UniProt O75469); experiment: Human pregnane X receptor (PXR) small molecule agonists, qHTS assay (AID 1346982); further: nearly all actives have a fitted effect of over 35% in size; further: potency means the concentration at half of the fitted maximal effect
Summary of the method: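 HepG2 PXR-Luc reporter line, 5% charcoal-stripped FBS; 5 hr pre-incubation, compound (DMSO) 24 hr at 37 C/5% CO2; ONE-Glo 30 min RT; luminescence read-out.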

[14] = molecular target: Cytochrome P450 2C19 (Homo sapiens) (UniProt P33261); experiment: Cytochrome P450 Family 2 Subfamily C Member 19 (CYP2C19) small molecule antagonists: luciferase reporter qHTS assay (AID 1671197); further: nearly all actives have a fitted effect of over 65% in size; further: potency means the concentration at half of the fitted maximal effect
Summary of the method: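 Light output is proportional to CYP2C19 activity: proluciferin substrate is converted to luciferin, then detected by a luciferin detection reagent that also stops the 1 h, 37C NADPH-driven reaction. Ketoconazole serves as positive control.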

[15] = qHTS assay to identify small molecule antagonists of the TGF-beta/Smad signaling pathway - cell viability counter screen (AID 1346824); further: on the % scale 0 is the no-effect control and ±100 the full control effect; nearly all actives have a fitted effect of over 50% in size
Summary of the method: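 SBE-bla HEK 293T cells, incubated overnight, then compound plus 0.25 ng/mL TGF-beta1 (stock added) for 5 hr at 37 C. Viability was read in the same wells by CellTiter-Glo luminescence after 30 min at room temperature.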

[16] = Caspase-3/7 induction in CHO-K1 cells by small molecules, qHTS cell viability counter screen (AID 1346979); further: nearly all actives have a fitted effect of over 35% in size; further: potency means the concentration at half of the fitted maximal effect
Summary of the method: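 Viability readout by fluorescence (CellTiter-Fluor) on wild-type CHO-K1 cells exposed for 16hr at 37C and 5% CO2 to compounds delivered in DMSO; reagent incubated 1hr before reading.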

[17] = qHTS assay to identify small molecule agonists of the progesterone receptor (PR) signaling pathway - cell viability counter screen (AID 1346799; calls by dose curve; further: potency means the concentration at half of the fitted maximal effect; nearly all actives have a fitted effect of over 45% in size)
Summary of the method: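 In parallel with the beta-lactamase readout, cytotoxicity toward PR-UAS-bla HEK293T cells was measured by CellTiter-Glo luminescence following 16 hr compound incubation in 2% charcoal-stripped FBS medium.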

Chain of Cytochrome P450 2C9 (Homo sapiens) (P11712 whole entry, looked up): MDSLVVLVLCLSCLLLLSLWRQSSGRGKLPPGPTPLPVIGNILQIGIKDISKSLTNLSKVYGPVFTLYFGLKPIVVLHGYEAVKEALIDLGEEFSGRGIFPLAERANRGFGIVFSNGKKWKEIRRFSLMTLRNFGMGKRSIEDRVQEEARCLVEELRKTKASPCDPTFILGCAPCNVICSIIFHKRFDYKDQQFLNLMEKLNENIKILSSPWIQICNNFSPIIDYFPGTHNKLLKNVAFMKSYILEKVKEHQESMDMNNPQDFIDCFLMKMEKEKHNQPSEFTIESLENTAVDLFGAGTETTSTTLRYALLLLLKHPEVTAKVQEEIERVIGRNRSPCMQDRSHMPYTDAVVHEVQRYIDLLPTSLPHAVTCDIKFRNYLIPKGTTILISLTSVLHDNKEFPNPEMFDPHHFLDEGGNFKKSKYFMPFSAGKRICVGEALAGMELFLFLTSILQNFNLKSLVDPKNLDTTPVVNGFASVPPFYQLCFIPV
Chain of Cytochrome P450 2D6 (Homo sapiens) (P10635 whole entry, looked up): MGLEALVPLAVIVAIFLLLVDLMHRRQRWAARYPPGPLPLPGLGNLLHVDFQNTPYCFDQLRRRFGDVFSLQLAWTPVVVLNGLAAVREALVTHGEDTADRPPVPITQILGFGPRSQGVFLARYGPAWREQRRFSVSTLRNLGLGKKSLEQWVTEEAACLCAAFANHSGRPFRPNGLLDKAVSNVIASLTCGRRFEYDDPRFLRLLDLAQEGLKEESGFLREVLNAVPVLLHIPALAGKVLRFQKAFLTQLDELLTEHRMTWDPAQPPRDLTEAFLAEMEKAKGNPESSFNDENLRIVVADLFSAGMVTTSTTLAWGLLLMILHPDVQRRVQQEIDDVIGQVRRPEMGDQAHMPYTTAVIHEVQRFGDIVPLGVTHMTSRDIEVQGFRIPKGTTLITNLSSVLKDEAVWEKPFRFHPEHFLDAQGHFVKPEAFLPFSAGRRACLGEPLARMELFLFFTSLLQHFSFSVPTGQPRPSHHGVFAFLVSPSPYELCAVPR
Chain of Cytochrome P450 2C19 (Homo sapiens) (P33261 whole entry, looked up): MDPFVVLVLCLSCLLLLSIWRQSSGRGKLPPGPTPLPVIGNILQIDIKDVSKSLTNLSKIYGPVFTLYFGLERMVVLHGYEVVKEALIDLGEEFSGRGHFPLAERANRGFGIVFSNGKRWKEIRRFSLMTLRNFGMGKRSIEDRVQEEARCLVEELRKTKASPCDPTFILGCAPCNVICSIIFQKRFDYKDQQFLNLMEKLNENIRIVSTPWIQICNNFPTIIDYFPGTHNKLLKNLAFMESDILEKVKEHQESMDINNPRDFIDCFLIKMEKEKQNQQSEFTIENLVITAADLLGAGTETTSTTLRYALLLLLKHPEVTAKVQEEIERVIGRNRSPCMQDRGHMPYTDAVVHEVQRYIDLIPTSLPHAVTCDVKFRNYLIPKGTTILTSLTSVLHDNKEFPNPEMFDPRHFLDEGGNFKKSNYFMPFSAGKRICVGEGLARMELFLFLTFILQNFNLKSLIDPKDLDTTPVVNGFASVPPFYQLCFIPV
Chain of Nuclear receptor subfamily 1 group I member 2 (Homo sapiens) (O75469 whole entry, looked up): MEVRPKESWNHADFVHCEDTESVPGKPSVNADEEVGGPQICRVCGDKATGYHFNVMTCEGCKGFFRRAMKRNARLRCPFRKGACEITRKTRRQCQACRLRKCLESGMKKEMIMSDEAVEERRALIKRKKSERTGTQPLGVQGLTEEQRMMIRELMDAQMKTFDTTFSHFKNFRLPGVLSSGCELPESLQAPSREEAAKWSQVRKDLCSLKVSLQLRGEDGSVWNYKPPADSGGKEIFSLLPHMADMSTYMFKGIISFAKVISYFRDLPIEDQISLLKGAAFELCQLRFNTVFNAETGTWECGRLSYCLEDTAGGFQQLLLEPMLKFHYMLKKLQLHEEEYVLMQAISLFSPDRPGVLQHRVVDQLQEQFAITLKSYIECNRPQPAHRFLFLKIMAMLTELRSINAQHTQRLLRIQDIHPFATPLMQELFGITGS
Chain of Thyrotropin-releasing hormone receptor (Homo sapiens) (P34981 whole entry, looked up): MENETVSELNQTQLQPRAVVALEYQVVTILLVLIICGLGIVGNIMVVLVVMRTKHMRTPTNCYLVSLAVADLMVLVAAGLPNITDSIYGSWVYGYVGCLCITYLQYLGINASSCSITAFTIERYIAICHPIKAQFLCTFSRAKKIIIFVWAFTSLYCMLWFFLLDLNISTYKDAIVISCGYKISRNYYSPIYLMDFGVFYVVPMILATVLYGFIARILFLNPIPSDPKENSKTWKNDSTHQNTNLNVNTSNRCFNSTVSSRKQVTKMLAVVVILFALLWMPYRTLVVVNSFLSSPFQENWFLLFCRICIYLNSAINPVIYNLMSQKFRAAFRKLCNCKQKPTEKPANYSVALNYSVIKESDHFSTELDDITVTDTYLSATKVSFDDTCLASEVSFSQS

S=P(N1CC1)(N1CC1)N1CC1
inactive: Potency [1] | Potency [2] | Potency [3] | Potency [4] | Potency [5] | Potency [6] | Potency [7] | Potency [8] | Potency [9] | Potency [10]
active: Potency [11] 48.6 µM | Potency [12] 19.3 µM

CCCCCCOc1cc(C)c(O)c(C)c1C
active: Potency [5] 61.9 µM | Potency [6] 49.2 µM | Potency [13] 34.8 µM | Potency [11] 25.5 µM | Potency [14] 2.02 µM | Potency [12] 25.5 µM
inactive: Potency [1] | Potency [2] | Potency [3] | Potency [4] | Potency [7]

CN(C)c1ccc(N=NS(=O)(=O)O)cc1
active: Potency [5] 20.4 µM | Potency [8] 25 µM | Potency [13] 21.7 µM | Potency [11] 7.94 µM | Potency [14] 0.421 µM | Potency [12] 5.09 µM
inactive: Potency [15] | Potency [2] | Potency [3] | Potency [4] | Potency [6] | Potency [7]

CN(C)CCOC(c1ccccc1)c1ccccc1 (tested in a mixture with another compound)
active: Potency [13] 61.6 µM
inactive: Potency [15] | Potency [1] | Potency [2] | Potency [3] | Potency [4] | Potency [6] | Potency [7]

O=C(O)Cc1ccc(OCCNC[C@H](O)c2ccccc2)cc1
inactive: Potency [15] | Potency [1] | Potency [2] | Potency [5] | Potency [6] | Potency [7] | Potency [8] | Potency [13] | Potency [11] | Potency [14] | Potency [12]

N[C@@H](CSSC[C@H](N)C(=O)O)C(=O)O
inactive: viability change, negative = cytotoxic [15] -1.61% [at 0.29 µM] | activity change, negative = cytotoxicity [1] 1.93% [at 0.29 µM] | activation [2] 1.61% [at 0.29 µM] | activity change, negative = cytotoxicity [5] -23% [at 0.349 µM] | caspase activation [6] 0.0664% [at 0.349 µM] | activity change, negative = cytotoxicity [16] -1.36% [at 0.349 µM] | caspase-3/7 activation [7] 0.0732% [at 0.349 µM] | activity change, negative = cytotoxicity [8] 6.72% [at 0.349 µM] | activation [13] -0.742% [at 0.349 µM] | Potency [9] | Potency [10] | activity change, negative = inhibition [11] -4.15% [at 0.435 µM] | activity change, negative = inhibition [14] -14.3% [at 0.435 µM] | activity change, negative = inhibition [12] 1.25% [at 0.435 µM]

COC(=O)NCCC[Si](OC)(OC)OC
inactive: Potency [15] | Potency [1] | Potency [2] | Potency [3] | Potency [4] | Potency [5] | Potency [6] | Potency [7] | Potency [8] | Potency [13] | Potency [11] | Potency [14] | Potency [12]

CC(C)OC(=O)c1cc(C(=O)OC(C)C)cc([N+](=O)[O-])c1
active: Potency [13] 19.8 µM | Potency [11] 6.87 µM | Potency [14] 0.0816 µM | Potency [12] 0.84 µM
inactive: Potency [1] | Potency [2] | Potency [3] | Potency [4] | Potency [6] | Potency [7]

C[C@]12CC[C@H]3C(=CCc4cc(O)ccc43)[C@@H]1CCC2=O
inactive: Potency [15] | Potency [1] | Potency [3] | Potency [4] | Potency [5] | Potency [7] | Potency [11]
active: Potency [16] 61.1 µM | Potency [13] 27.3 µM | Potency [14] 31.7 µM | Potency [12] 35.6 µM

CC1=C(/C=C/C(C)=C/C=C/C(C)=C/C(=O)Nc2ccc(O)cc2)C(C)(C)CCC1
active: Potency [5] 49.8 µM and 26.6 µM | Potency [6] 70.3 µM and 29.8 µM | Potency [16] 44.4 µM and 21.1 µM | Potency [8] 55.9 µM and 26.6 µM | Potency [11] 13.8 µM | Potency [14] 41 µM and 27.5 µM | Potency [12] 9.17 µM and 8.71 µM
inactive: Potency [15] | Potency [1] | Potency [2] | Potency [3] | Potency [4] | Potency [9] | Potency [10]
19.8 µM (active) and inactive: Potency [13]

Cc1oc(-c2ccccc2)nc1CCOc1ccc(C[C@H](Nc2ccccc2C(=O)c2ccccc2)C(=O)O)cc1
active: Potency [17] 27.3 µM | Potency [5] 54.5 µM | Potency [16] 30.6 µM | Potency [8] 43.3 µM | Potency [12] 20 µM
inactive: Potency [15] | Potency [1] | Potency [4] | Potency [11]
